GDH-TPI counter: GDH-TPI coupled enzyme inhibition counter-screen; inhibition, % at 4.8 µM; GDH-TPI coupled enzyme counterscreen, NADH absorbance; actives 1.2% (n = 360,000); in the data active = inhibition above about 30%;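 also: 0% = DMSO wells and 100% = wells lacking the enzyme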
FBA Mtb inh: inhibits M. tuberculosis FBA enzyme | purified M. tuberculosis FBA, fluorescence read-out | inhibition, % at 1 µM | actives 2.3% (n = 360,000); in the data active = inhibition above about 27%;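 also: 0% = vehicle and 100% = reference inhibitor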
Mtb UGM inh: blocks M. tuberculosis UGM enzyme; P9WIQ1; purified UGM, fluorescence polarization probe displacement; inhibition, % at 10 µM; actives 0.06% (n = 320,000); in the data active = inhibition above about 10%, passing the limit was not always enough
Target sequence (P9WIQ1 whole entry, looked up): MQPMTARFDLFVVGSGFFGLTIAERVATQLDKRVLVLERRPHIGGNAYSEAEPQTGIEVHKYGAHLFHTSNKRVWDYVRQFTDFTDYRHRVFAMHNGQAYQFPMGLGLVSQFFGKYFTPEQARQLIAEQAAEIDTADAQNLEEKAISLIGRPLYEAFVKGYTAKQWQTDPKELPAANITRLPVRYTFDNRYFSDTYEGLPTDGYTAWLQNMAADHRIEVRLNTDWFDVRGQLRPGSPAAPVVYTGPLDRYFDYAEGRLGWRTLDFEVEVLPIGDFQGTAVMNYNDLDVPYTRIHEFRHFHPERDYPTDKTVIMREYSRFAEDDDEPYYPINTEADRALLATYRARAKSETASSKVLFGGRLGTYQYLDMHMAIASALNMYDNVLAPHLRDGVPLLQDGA
Rv3671c inh: inhibitors of M. tuberculosis serine protease Rv3671c; actives 0.048% (n = 320,000); inhibition, % at 5.96 µM; P9WHR9; AID 2606; in the data active = inhibition above about 38%;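 also: extracellular domain of Rv3671c used as enzyme; 0% = enzyme with DMSO and 100% = no enzyme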
* marks the source's active call; other numbers are inactive results. The list is not random: actives were taken first. Their share in the collection is about 3.5%.

CC1S/C(=N/N=C/c2ccco2)NC1=O (centres undefined) was read as GDH-TPI counter 38.8*, FBA Mtb inh -1.6, Mtb UGM inh 1.0 and Rv3671c inh -4.7.
For COCCNC(=O)c1c(N)n(-c2ccccc2)c2nc3ccccc3nc12 the results were GDH-TPI counter 17.7, FBA Mtb inh 148.4*, Mtb UGM inh -2.1 and Rv3671c inh -20.9.
Screening CCC(C)(C)n1nnnc1C(c1cc2ccc(OC)cc2[nH]c1=O)N1CCCCC1 (centres undefined) returned GDH-TPI counter 20.3, FBA Mtb inh 2.4, Mtb UGM inh 2.0 and Rv3671c inh -16.0.
Screening COc1cc(C#N)ccc1OCC(=O)Nc1cccc(S(=O)(=O)N(C)c2ccccc2)c1 returned GDH-TPI counter 15.2 and FBA Mtb inh 2.7.
For COc1ccc(-c2ccc(SCC(=O)NC3CCCCC3)nn2)cc1OC the results were GDH-TPI counter 5.8, FBA Mtb inh -0.8, Mtb UGM inh -0.5 and Rv3671c inh -6.1.
For O=C(N/N=C/c1ccc2c(c1)OCO2)C(=O)Nc1cccc(Cl)c1 the results were GDH-TPI counter 2.5, FBA Mtb inh 0.4, Mtb UGM inh -2.8 and Rv3671c inh -9.8.
CCN(C(=O)c1ccco1)c1nnc(-c2cccnc2)s1 was read as GDH-TPI counter -1.5, FBA Mtb inh -0.2, Mtb UGM inh -0.7 and Rv3671c inh -0.2.
C=CCn1c(=O)c(C(=O)Nc2ccccc2C)c(O)c2ccccc21 was read as GDH-TPI counter 17.6 and FBA Mtb inh -1.4.
CCC1Cc2[nH]c(=S)[nH]c(=O)c2C(c2ccc(F)cc2)O1 (centres undefined) was read as FBA Mtb inh -5.9.
For COc1cccc(C2/C(=C(\O)c3ccc4c(c3)OCCO4)C(=O)C(=O)N2Cc2cccnc2)c1 (centres undefined) the results were GDH-TPI counter 31.9*, FBA Mtb inh 4.9, Mtb UGM inh -1.9 and Rv3671c inh -6.5.
For CNc1ccc2ncc(-c3cccc(C(=O)N(C)C)c3)n2n1 the results were GDH-TPI counter 16.8 and FBA Mtb inh 155.8*.
COc1ccccc1C(=O)NC(=O)COC(=O)CN1C(=O)NC(C)(C)C1=O was read as GDH-TPI counter 8.1, FBA Mtb inh 1.9, Mtb UGM inh 0.1 and Rv3671c inh -13.5.
`CC1CCCN(CCCNC(=O)c2coc3nc4ccccc4nc23)C1` (centres undefined) gave GDH-TPI counter 1.2, FBA Mtb inh 155.3*, Mtb UGM inh -0.6 and Rv3671c inh -10.3.
CS(=O)(=O)Nc1ccc(C(=O)CC(=O)Nc2ccc([N+](=O)[O-])cc2)cc1 was read as GDH-TPI counter 77.1*, FBA Mtb inh 0.6, Mtb UGM inh 1.0 and Rv3671c inh -35.0.
Cc1c(OCC(=O)N2CCC(C(=O)O)CC2)ccc2c3c(c(=O)oc12)CCC3 was read as GDH-TPI counter 24.5, FBA Mtb inh 14.8, Mtb UGM inh 2.1 and Rv3671c inh 11.0.
COc1ccc(-c2nc(CS(=O)CC(=O)NCc3ccc(Cl)cc3)c(C)o2)cc1OC (centres undefined) was read as GDH-TPI counter 7.8, FBA Mtb inh 3.5, Mtb UGM inh -0.8 and Rv3671c inh -11.5.
Screening CN(C)c1ccc(/C=C(/NC(=O)c2ccccc2Cl)C(=O)NCCN2CCOCC2)cc1 returned GDH-TPI counter 41.9*, FBA Mtb inh -1.7, Mtb UGM inh 0.8 and Rv3671c inh -25.2.
CCCCNS(=O)(=O)c1ccc2nc(-c3cccnc3)cc(C(=O)NCCOC)c2c1 was read as GDH-TPI counter 31.8*, FBA Mtb inh 1.2, Mtb UGM inh -2.1 and Rv3671c inh -8.5.
Screening Nc1ccn(CC(=O)NCCNc2ccc([N+](=O)[O-])cn2)c(=O)n1 returned GDH-TPI counter 32.8*, FBA Mtb inh 2.8, Mtb UGM inh 2.5 and Rv3671c inh -4.9.
For Oc1ccc(-c2nccc(-c3ccc(F)cc3)n2)cc1 the results were GDH-TPI counter 14.7, FBA Mtb inh 2.1, Mtb UGM inh 3.0 and Rv3671c inh -19.8.
For COC(=O)[C@H](CC(C)C)NC(=O)CC[C@H]1O[C@@H](n2ccc(=O)[nH]c2=O)[C@H](O)[C@@H]1O the results were FBA Mtb inh 0.7.
Screening Cc1cccc(Nc2ncc3c(n2)CC(C)CC3=O)c1 (centres undefined) returned GDH-TPI counter 36.1*, FBA Mtb inh 4.2, Mtb UGM inh -0.7 and Rv3671c inh 2.0.
`CCc1cccc(NS(=O)(=O)c2c(C)[nH]c(=O)[nH]c2=O)c1` gave GDH-TPI counter -0.7, FBA Mtb inh 1.0 and Mtb UGM inh -2.8.
For COc1ccc(C=CC(C)=NNC(=O)c2ccncc2)cc1 the results were GDH-TPI counter 54.4* and FBA Mtb inh -0.2.
`CCOc1cc(/C=N\NC(=O)c2ccc(C)nc2)cc([N+](=O)[O-])c1O` gave GDH-TPI counter 49.2*, FBA Mtb inh -10.2, Mtb UGM inh -0.5 and Rv3671c inh 10.6.
Screening CCOC(=O)CC1C(=O)NCCN1C(=O)c1cc2c(=O)n3ccccc3nc2s1 (centres undefined) returned Mtb UGM inh -0.3 and Rv3671c inh -0.2.

From PubChem BioAssay
